The values that follow come from PubChem BioAssay (Tox21).

Experiment [1] is described as follows: qHTS assay to test for compound auto fluorescence at 535 nm (green) in HEK293 cells (AID 720680).
A short description of experiment [2]: qHTS assay to test for compound auto fluorescence at 460 nm (blue) in HEK293 cell free culture (AID 720681). In short, it runs like this: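 Test compounds were pinned into cell-free culture medium (DMEM with 10% FBS) and fluorescence was read directly at Ex/Em 405/460 nm. Signals were expressed as fluorescence equivalents of triamterene, with DMSO vehicle as control.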

Experiment [3] is described as follows: qHTS assay to test for compound auto fluorescence at 535 nm (green) in HEK293 cell free culture (AID 720682). The essentials:
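No cells present: wells hold DMEM supplemented with 10% FBS, into which compound or vehicle is pinned. Green emission is then recorded (485 nm excitation, 535 nm emission) and scaled to fluorescein.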

The nature of experiment [4]: qHTS assay to test for compound auto fluorescence at 590 nm (red) in HEK293 cell free culture (AID 720683). The essentials: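 Tox21 10K library compounds were pinned into cell-free DMEM with 10% FBS and fluorescence was read at excitation 540 nm. Activity is expressed as Rose Bengal sodium equivalency.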
A short description of experiment [5]: qHTS assay to test for compound auto fluorescence at 590 nm (red) in HepG2 cell free culture (AID 720684). In short, it runs like this:
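Readout: intrinsic compound fluorescence at 590 nm emission after 540 nm excitation, scaled to Rose Bengal sodium. Matrix was cell-free MEM with 10% FBS; DMSO vehicle wells served as control.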

Experiment [6] can be described thus: qHTS assay to test for compound auto fluorescence at 460 nm (blue) in HepG2 cell free culture (AID 720685). The essentials: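 Cell-free plates of MEM plus 10% FBS received 23 nL compound or DMSO vehicle; blue-channel (405/460 nm) intensity scored against triamterene as reference fluorophore.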
The nature of experiment [7]: qHTS assay to test for compound auto fluorescence at 535 nm (green) in HepG2 cell free culture (AID 720686).
The target of experiment [8] is Glucocorticoid receptor (Homo sapiens) (UniProt P04150). Briefly: qHTS assay to identify small molecule agonists of the glucocorticoid receptor (GR) signaling pathway (AID 720691; active = well fitted activation curve with a large enough effect in the signal ratio in the repeat runs, not every such curve was filed as active; the % refers to the signal ratio). In short, it runs like this: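 Cells: GR-bla HeLa, endogenous GR with stably integrated GRE-beta-lactamase reporter. Treatment 18 h, 37 C, compounds delivered in DMSO. Detection via LiveBLAzer B/G FRET substrate, 2 h RT, fluorescence intensity.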
Glucocorticoid receptor (Homo sapiens), sequence (P04150 whole entry, looked up): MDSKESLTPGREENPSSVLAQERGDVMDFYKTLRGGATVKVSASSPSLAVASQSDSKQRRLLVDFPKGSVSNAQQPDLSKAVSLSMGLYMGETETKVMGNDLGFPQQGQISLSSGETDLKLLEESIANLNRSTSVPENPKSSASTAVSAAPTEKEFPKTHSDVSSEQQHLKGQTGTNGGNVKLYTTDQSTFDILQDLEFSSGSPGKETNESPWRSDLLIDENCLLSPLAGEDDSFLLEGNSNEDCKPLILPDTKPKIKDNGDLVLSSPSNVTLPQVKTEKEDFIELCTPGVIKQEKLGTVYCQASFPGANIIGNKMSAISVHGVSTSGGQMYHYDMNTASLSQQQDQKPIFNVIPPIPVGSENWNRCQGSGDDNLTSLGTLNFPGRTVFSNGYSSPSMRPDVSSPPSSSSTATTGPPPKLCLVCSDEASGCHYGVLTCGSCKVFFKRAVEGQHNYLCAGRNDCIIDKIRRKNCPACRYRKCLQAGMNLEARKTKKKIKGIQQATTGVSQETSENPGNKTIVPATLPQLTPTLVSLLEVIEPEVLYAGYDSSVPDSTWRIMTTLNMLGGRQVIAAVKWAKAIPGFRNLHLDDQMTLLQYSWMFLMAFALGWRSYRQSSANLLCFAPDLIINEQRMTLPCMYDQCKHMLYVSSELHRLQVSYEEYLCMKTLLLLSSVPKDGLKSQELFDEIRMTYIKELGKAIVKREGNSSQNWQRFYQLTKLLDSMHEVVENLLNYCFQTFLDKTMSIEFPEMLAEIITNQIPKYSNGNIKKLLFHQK

The target is the same in experiment [9]. Briefly: qHTS assay to identify small molecule antagonists of the glucocorticoid receptor (GR) signaling pathway (AID 720692; active = well fitted inhibition curve with a large enough effect in the signal ratio in the repeat runs, not every such curve was filed as active; the % refers to the signal ratio; note: potency is the fitted concentration of half-maximal effect). The essentials:
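Quantitative HTS in antagonist format: HeLa cells expressing endogenous GR and a stably integrated GRE-bla reporter, stimulated with 5 nM dexamethasone (final) alongside test compounds for 18 h.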

Experiment [10] in a line: qHTS assay to identify small molecule antagonists of the glucocorticoid receptor (GR) signaling pathway - cell viability counter screen (AID 720693). Note: nearly all actives have a fitted effect of over 55% in size. Note: potency is the fitted concentration of half-maximal effect.
Experiment [11] in a line: qHTS assay for identifying genotoxic compounds that show differential cytotoxicity against isogenic chicken DT40 cell lines with known DNA damage response pathways - wild type cell line (AID 743012). Note: nearly all actives have a fitted effect of over 60% in size. Note: potency is the fitted concentration of half-maximal effect. The essentials: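 Luminescent ATP viability signal (CellTiter-Glo, 30 min RT) recorded after wild type DT40 cells were incubated with compounds for 40 h at 37 C/5% CO2.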
The nature of experiment [12]: qHTS assay for identifying genotoxic compounds that show differential cytotoxicity against isogenic chicken DT40 cell lines with known DNA damage response pathways - Rev3 mutant cell line (AID 743014). Note: nearly all actives have a fitted effect of over 55% in size. Note: potency is the fitted concentration of half-maximal effect.
A short description of experiment [13]: qHTS assay for identifying genotoxic compounds that show differential cytotoxicity against isogenic chicken DT40 cell lines with known DNA damage response pathways - Rad54/Ku70 mutant cell line (AID 743015). Note: nearly all actives have a fitted effect of over 60% in size. Note: potency is the fitted concentration of half-maximal effect.
The nature of experiment [14]: qHTS assay to identify small molecule antagonists of the androgen receptor (AR) signaling pathway - cell viability counter screen (AID 743033; note: nearly all actives have a fitted effect of over 45% in size; note: potency is the fitted concentration of half-maximal effect).
Experiment [15] can be described thus: qHTS assay to identify small molecule antagonists of the thyroid receptor (TR) signaling pathway - cell viability counter screen (AID 743064). Note: nearly all actives have a fitted effect of over 50% in size. Note: potency is the fitted concentration of half-maximal effect. In short, it runs like this:
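Rat GH3 pituitary tumor cells stably expressing two TR response elements driving luciferase were plated, rested 4 h, then dosed with library compounds and T3 (1 nM final). After 23.5 h at 37 °C, CellTiter-Fluor was added for 30 min and fluorescence recorded.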

Experiment [16] can be described thus: qHTS assay to test for compound auto fluorescence at 460 nm (blue) in HepG2 cells (AID 720687). The essentials: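 Cells (2,000/well in MEM with 10% FBS) attached overnight at 37 C, then were exposed to compound or DMSO for 1 hr at 37 C, 5% CO2. Fluorescence read at Ex/Em 405/460 nm, expressed as triamterene-equivalent signal.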
In experiment [17] the target is Androgen receptor (Homo sapiens) (UniProt P10275). Nature of the experiment: qHTS assay to identify small molecule antagonists of the androgen receptor (AR) signaling pathway (AID 743035; active = well fitted inhibition curve with a large enough effect in the signal ratio in the repeat runs, not every such curve was filed as active; the % refers to the signal ratio). The essentials: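 Quantitative HTS of the Tox21 10K library used HEK293 AR-UAS-bla cells stimulated with R1881 alongside compound for 16 h at 37C, followed by beta-lactamase FRET detection (LiveBLAzer B/G, 2 h, RT).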
Androgen receptor (Homo sapiens), sequence (P10275 whole entry, looked up): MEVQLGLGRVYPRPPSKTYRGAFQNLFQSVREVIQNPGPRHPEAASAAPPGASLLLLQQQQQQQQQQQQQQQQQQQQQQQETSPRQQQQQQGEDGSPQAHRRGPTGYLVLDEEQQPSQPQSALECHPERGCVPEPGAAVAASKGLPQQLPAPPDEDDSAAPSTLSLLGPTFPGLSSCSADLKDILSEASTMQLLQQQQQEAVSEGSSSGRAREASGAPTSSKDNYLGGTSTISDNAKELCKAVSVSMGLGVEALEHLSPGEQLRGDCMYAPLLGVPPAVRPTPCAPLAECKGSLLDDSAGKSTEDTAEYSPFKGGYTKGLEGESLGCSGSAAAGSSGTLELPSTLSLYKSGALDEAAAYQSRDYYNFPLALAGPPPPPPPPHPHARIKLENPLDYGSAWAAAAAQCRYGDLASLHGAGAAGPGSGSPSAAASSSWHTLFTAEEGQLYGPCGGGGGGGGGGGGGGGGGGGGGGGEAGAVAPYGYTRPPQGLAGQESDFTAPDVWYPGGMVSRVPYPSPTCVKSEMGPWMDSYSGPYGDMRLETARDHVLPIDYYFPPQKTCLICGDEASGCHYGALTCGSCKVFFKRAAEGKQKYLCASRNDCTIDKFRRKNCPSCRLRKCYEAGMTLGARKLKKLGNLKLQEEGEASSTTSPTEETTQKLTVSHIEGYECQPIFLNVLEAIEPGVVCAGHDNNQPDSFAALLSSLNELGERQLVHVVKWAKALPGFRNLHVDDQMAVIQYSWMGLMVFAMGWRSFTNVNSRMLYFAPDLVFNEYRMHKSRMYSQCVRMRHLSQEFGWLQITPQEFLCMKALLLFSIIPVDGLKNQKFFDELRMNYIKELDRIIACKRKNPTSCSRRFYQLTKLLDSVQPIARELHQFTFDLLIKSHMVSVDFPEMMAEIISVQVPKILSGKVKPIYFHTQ

For experiment [18] the target is unchanged. Briefly: qHTS assay to identify small molecule agonists of the androgen receptor (AR) signaling pathway (AID 743036; active = well fitted activation curve with a large enough effect in the signal ratio in the repeat runs, with a control signal flat, not every such curve was filed as active; the % refers to the signal ratio). The essentials:
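Quantitative HTS of the Tox21 10K library in HEK293 cells bearing a stably integrated UAS-controlled beta-lactamase reporter. Compound exposure lasted 16 h at 37C. Reporter activity was detected by FRET substrate fluorescence after 2 h at room temperature.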

Experiment [19] shares this target. Nature of the experiment: qHTS assay to identify small molecule agonists of the androgen receptor (AR) signaling pathway using the MDA cell line (AID 743040; note: nearly all actives have a fitted effect of over 20% in size). In short, it runs like this:
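Agonist activity is measured as luciferase luminescence in human MDA-kb2 cells whose MMTV reporter responds to both AR and GR. Compounds in DMSO incubate 16 h at 37C, 0% CO2, and ONE-Glo is read after 30 min.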

The nature of experiment [20]: qHTS assay to identify small molecule antagonists of the androgen receptor (AR) signaling pathway using the MDA cell line - cell viability counter screen (AID 743041; note: nearly all actives have a fitted effect of over 45% in size; note: potency is the fitted concentration of half-maximal effect). The essentials: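 qHTS viability read-out; MDA-kb2 AR-luc; R1881-stimulated; 16 h exposure at 37C, 0% CO2; CellTiter-Fluor, 30 min; fluorescence intensity.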

Values joined by “and” are separate entries in the source; they are usually repeats but may differ in a detail not shown here. Equal values may be shown once. Values without a mark were called inactive. Records with an inconclusive call do not appear. Active and inactive are the calls of the source. Unless noted, calls come from the whole dose curve; as a rule, active = well fitted curve in the direction sought with a large enough effect in the repeat runs; inconclusive = weak or mixed curves; inactive = no such curve, though single readings can be large; an effect the other way counts as inactive or inconclusive.

In the case of `CC1=C(C(=O)Nc2ccccc2)S(=O)(=O)CCO1`, the result in [1], in experiment [2], in experiment [3], in [4], in experiment [5] and in experiment [6] was inactive. The result in [7] and in experiment [8] was inactive. Further, the Potency in experiment [9] is 48.9 µM (active); in [11], 15.3 µM (active); in experiment [12], 15.3 µM (active); in experiment [13] it was 17.2 µM (active); in experiment [15], 30.6 µM (active). Also, the Potency result in experiment [10] and in [14] was “inactive” each time.
`O=[N+]([O-])c1cccc2c([N+](=O)[O-])cccc12`: the result in [1], in [2], in experiment [4], in experiment [5], in [6] and in experiment [7] was inactive. The result in experiment [16], in [8] and in [18] was inactive. For the same molecule, the Potency result in experiment [9], in experiment [10], in [11], in experiment [12], in experiment [13] and in experiment [14] was “inactive” throughout. In addition, the Potency result in [17], in [19] and in experiment [20] was “inactive” throughout.
As to `CCN(CC)C(=O)[C@@H]1C=C2c3cccc4[nH]cc(c34)C[C@H]2N(C)C1`, the outcome in [1], in experiment [2], in [4], in experiment [5], in [6] and in experiment [7] was inactive. The molecule was classed as inactive in experiment [16] and in [8]. Further, the Potency result in experiment [9], in [10], in [14] and in experiment [20] was “inactive” in each case. Further, the Potency in experiment [11] is 8.98 µM (active) and 10.6 µM (active); in experiment [12], 101 µM (active) and 23.7 µM (active); in experiment [13] it was 31.9 µM (active) and 11.9 µM (active).
For `O=S(=O)(O)C(F)(F)C(F)(F)C(F)(F)C(F)(F)C(F)(F)C(F)(F)F`, the molecule was called inactive in experiment [1], in experiment [2], in experiment [3], in experiment [4], in experiment [5] and in [6]. Also, the molecule was called inactive in [7] and in experiment [8]. Moreover, the Potency entry in experiment [9], in [10], in experiment [11], in experiment [12], in [13] and in experiment [14] was “inactive” each time. Further, the Potency entry in [20] and in experiment [15] was “inactive” throughout.
As for `CCOP(=O)(OCC)OP(=O)(OCC)OCC`, the call in [1], in [2], in experiment [3], in experiment [4], in [5] and in experiment [6] was inactive. In addition, the call in [7] and in experiment [18] was inactive. The Potency entry in [10], in experiment [11], in experiment [13], in experiment [14], in [17] and in [19] was “inactive” throughout. Further, the Potency result in experiment [20] and in experiment [15] was “inactive” throughout.
`CCS(=O)(=O)CCSP(=O)(OC)OC`: the molecule was called inactive in [1], in experiment [2], in experiment [3], in [4], in experiment [5] and in [6]. Besides, the molecule was classed as inactive in experiment [7] and in experiment [8]. Besides, the Potency entry in experiment [9], in experiment [10], in experiment [14], in experiment [20] and in experiment [15] was “inactive” each time. The Potency in experiment [11] was 61.1 µM (active); in experiment [12], 38.6 µM (active); in experiment [13], 48.6 µM (active).
As to `CC(C)(C)OC(=O)c1ncn2c1[C@@H]1CCCN1C(=O)c1c(Br)cccc1-2`, the molecule was classed as inactive in experiment [1], in [2], in experiment [3], in [4], in [5] and in experiment [6]. The molecule was called inactive in experiment [7]. The Potency result in experiment [10], in experiment [14], in experiment [20] and in experiment [15] was “inactive” each time. Besides, in experiment [11], the Potency is 26.6 µM (active).
As to `NC(=O)c1cc([N+](=O)[O-])cc([N+](=O)[O-])c1`, the call in [1], in experiment [2], in [3], in [4], in experiment [5] and in [6] was inactive. In addition, the call in experiment [7] was inactive. The Potency entry in [10], in [11], in experiment [12], in experiment [13], in experiment [14] and in [20] was “inactive” in each case. Further, the Potency result in [15] was “inactive”.
Regarding `COc1cccc2c1cc([N+](=O)[O-])c1c(C(=O)O)cc3c(c12)OCO3`, the molecule was called inactive in experiment [1], in [2], in experiment [3], in experiment [4], in experiment [5] and in experiment [6]. For the same molecule, the molecule was called inactive in experiment [7]. The Potency in [9] is 13.8 µM (active); in [10] it was 12.3 µM (active); in [11], 0.77 µM (active); in [12], 0.137 µM (active); in [13], 0.193 µM (active); in [14], 12.3 µM (active). Moreover, the Potency was 34.4 µM (active) in experiment [20] and 3.06 µM (active) in experiment [15].
`CC(CC(C#N)(c1ccccc1)c1ccccc1)N(C)C` (stereo not drawn): the result in experiment [1], in experiment [2], in experiment [3], in experiment [4], in experiment [5] and in experiment [6] was inactive. Moreover, the call in experiment [7] and in experiment [8] was inactive. The Potency result in experiment [9], in [10], in experiment [14] and in [20] was “inactive” in each case. The Potency in experiment [11] was 30.5 µM (active); in experiment [12] it was 54.2 µM (active); in [13], 48.3 µM (active); in [15], 24.2 µM (active).
`COC(=O)c1c(C(F)F)nc(C(F)(F)F)c(C2=NCCS2)c1CC(C)C`: the outcome in experiment [1], in experiment [2], in experiment [3], in experiment [4], in experiment [5] and in experiment [6] was inactive. For the same molecule, the call in [7], in [16] and in [18] was inactive. The Potency result in [10], in experiment [14], in experiment [17], in [19] and in experiment [20] was “inactive” throughout. Further, the Potency in experiment [12] and in experiment [13] was 61.1 µM (active) throughout.
With `CCN(Cc1ccc(Cl)nc1)/C(=C/[N+](=O)[O-])NC`, the call in [1], in experiment [2], in experiment [3], in [4], in experiment [5] and in experiment [6] was inactive. Besides, the call in experiment [7] and in [8] was inactive. Also, the Potency result in experiment [9], in [10], in experiment [11], in experiment [12], in experiment [13] and in experiment [14] was “inactive” in each case. Also, the Potency entry in [20] is “inactive”.
For the molecule `ClCC(Cl)Cl`, the molecule was classed as inactive in experiment [1], in experiment [2], in experiment [3], in experiment [4], in experiment [5] and in experiment [6]. The result in experiment [7] and in experiment [16] was inactive. For the same molecule, the Potency entry in [10], in [12], in [13], in experiment [14], in experiment [20] and in experiment [15] was “inactive” each time.
